# From PubChem BioAssay AID1159580 (chemical genetic matrix, 2015)
# Values joined by “and” are separate entries in the source; they are usually repeats but may differ in a detail not shown here. Equal values may be shown once. In all, about 5,500 compounds went through this assay and about 2,000 (36%) were called active. Inconclusive results (about 18%) are left out. Some of the results follow. Unmarked numbers belong to inactive results. No stated cut-off is given here; in the data, active means normalized growth mostly below about 0.91 (no sharp cut-off); inconclusive means no clear call, values can overlap the other calls; inactive means mostly above about 0.92.
# Assay: chemical genetic growth profiling, strain panel (AID 1159580);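 further: tested at 20 µM; growth read once vehicle control cultures reached saturation at 30 °C; 1 = growth at the plate median or of vehicle wells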
# Settings: S. cerevisiae deletion strains, growth OD
smiles,measurement,setting,value
CCC(C)C(=O)O[C@@H]1C[C@@]2(C)[C@H](c3ccoc3)OC(=O)CC23OC2(C)OC34[C@H](OC(=O)C(C)C)[C@@]3(O)[C@@H](OC(=O)C5(C)OC5C)[C@@]5(C)C[C@]3(O)[C@@](C)([C@H]5CC(=O)OC)C14O2 (stereo partly specified),normalized growth,"locus YAL021C, strain ccr4, stronger effect = lower value",1.03
same,normalized growth,"locus YAL026C, strain drs2, stronger effect = lower value",0.981
same,normalized growth,"locus YAL030W, strain snc1, stronger effect = lower value",0.996
same,normalized growth,"locus YBL061C, strain skt5, stronger effect = lower value",1
same,normalized growth,"locus YBR009C, strain hhf1, stronger effect = lower value",1.02
same,normalized growth,"locus YBR021W, strain FUR4, stronger effect = lower value",1.07
same,normalized growth,"locus YBR023C, strain chs3, stronger effect = lower value",1
same,normalized growth,"locus YBR171W, strain sec66, stronger effect = lower value",0.988
same,normalized growth,"locus YBR229C, strain ROT2, stronger effect = lower value",1.01
same,normalized growth,"locus YBR231C, strain swc5, stronger effect = lower value",0.996
same,normalized growth,"locus YBR279W, strain paf1, stronger effect = lower value",0.995
same,normalized growth,"locus YCL011C, strain gbp2, stronger effect = lower value",1
same,normalized growth,"locus YCL016C, strain dcc1, stronger effect = lower value",1.01
same,normalized growth,"locus YCL029C, strain bik1, stronger effect = lower value",0.994
same,normalized growth,"locus YCL061C, strain MRC1, stronger effect = lower value",1
same,normalized growth,"locus YCL069W, strain vba3, stronger effect = lower value",0.995
same,normalized growth,"locus YCR088W, strain abp1, stronger effect = lower value",0.999
same,normalized growth,"locus YDL005C, strain med2, stronger effect = lower value",1.02
same,normalized growth,"locus YDL035C, strain GPR1, stronger effect = lower value",0.974
same,normalized growth,"locus YDL040C, strain nat1, stronger effect = lower value",0.996
same,normalized growth,"locus YDL074C, strain BRE1, stronger effect = lower value",1.01
same,normalized growth,"locus YDL101C, strain DUN1, stronger effect = lower value",1.03
same,normalized growth,"locus YDL185W, strain tfp1, stronger effect = lower value",1.01
same,normalized growth,"locus YDL192W, strain arf1, stronger effect = lower value",0.987
same,normalized growth,"locus YDR001C, strain nth1, stronger effect = lower value",0.999
same,normalized growth,"locus YDR069C, strain doa4, stronger effect = lower value",0.991
same,normalized growth,"locus YDR101C, strain arx1, stronger effect = lower value",0.977
same,normalized growth,"locus YDR137W, strain rgp1, stronger effect = lower value",0.651 (active)
same,normalized growth,"locus YDR150W, strain NUM1, stronger effect = lower value",1
same,normalized growth,"locus YDR159W, strain sac3, stronger effect = lower value",0.981
same,normalized growth,"locus YDR162C, strain NBP2, stronger effect = lower value",0.993
same,normalized growth,"locus YDR195W, strain ref2",1.03
same,normalized growth,"locus YDR297W, strain sur2, stronger effect = lower value",0.992
same,normalized growth,"locus YDR318W, strain mcm21, stronger effect = lower value",1.01
same,normalized growth,"locus YDR334W, strain swr1, stronger effect = lower value",1
same,normalized growth,"locus YDR335W, strain msn5, stronger effect = lower value",0.997
same,normalized growth,"locus YDR388W, stronger effect = lower value",1.01
same,normalized growth,"locus YDR392W, strain spt3, stronger effect = lower value",0.998
same,normalized growth,"locus YDR502C, strain sam2, stronger effect = lower value",1.03
same,normalized growth,"locus YEL003W, strain gim4, stronger effect = lower value",1
same,normalized growth,"locus YEL037C, strain rad23, stronger effect = lower value",1.01
same,normalized growth,"locus YEL061C, strain CIN8 (second series), stronger effect = lower value",1
same,normalized growth,"locus YEL061C, strain CIN8, stronger effect = lower value",1
same,normalized growth,"locus YER015W, strain faa2, stronger effect = lower value",1.01
same,normalized growth,"locus YER016W, strain bim1, stronger effect = lower value",1
same,normalized growth,"locus YER110C, stronger effect = lower value",1.02
same,normalized growth,"locus YER111C, strain swi4, stronger effect = lower value",0.99
same,normalized growth,"locus YER155C, strain BEM2 (second series), stronger effect = lower value",1.02
same,normalized growth,"locus YER155C, strain BEM2, stronger effect = lower value",1.01
same,normalized growth,"locus YER167W, strain BCK2, stronger effect = lower value",0.995
same,normalized growth,"locus YFR010W, strain ubp6, stronger effect = lower value",1.01
same,normalized growth,"locus YGL078C, strain dbp3, stronger effect = lower value",1.03
same,normalized growth,"locus YGL086W, strain mad1, stronger effect = lower value",1.02
same,normalized growth,"locus YGL167C, strain pmr1, stronger effect = lower value",0.993
same,normalized growth,"locus YGL173C, strain kem1, stronger effect = lower value",0.977
same,normalized growth,"locus YGL227W, strain vid30, stronger effect = lower value",0.992
same,normalized growth,"locus YGL240W, strain doc1, stronger effect = lower value",1
same,normalized growth,"locus YGL248W, strain PDE1, stronger effect = lower value",1.03
same,normalized growth,"locus YGL253W, strain hxk2, stronger effect = lower value",0.986
same,normalized growth,"locus YGR135W, strain pre9, stronger effect = lower value",1.06
same,normalized growth,"locus YGR252W, strain gcn5, stronger effect = lower value",1.15
same,normalized growth,"locus YHR013C, strain ard1, stronger effect = lower value",1.01
same,normalized growth,"locus YHR027C, strain rpn1, stronger effect = lower value",0.996
same,normalized growth,"locus YHR030C, strain SLT2, stronger effect = lower value",1.05
same,normalized growth,"locus YHR079C, strain IRE1 (second series), stronger effect = lower value",1
same,normalized growth,"locus YHR079C, strain IRE1, stronger effect = lower value",1.04
same,normalized growth,"locus YHR094C, strain hxt1, stronger effect = lower value",1.01
same,normalized growth,"locus YHR129C, strain ARP1, stronger effect = lower value",1.02
same,normalized growth,"locus YHR142W, strain chs7, stronger effect = lower value",0.994
same,normalized growth,"locus YHR200W, strain rpn10, stronger effect = lower value",1.03
same,normalized growth,"locus YIL066C, strain RNR3, stronger effect = lower value",0.982
same,normalized growth,"locus YIL073C, strain SPO22, stronger effect = lower value",1
same,normalized growth,"locus YIL125W, strain kgd1, stronger effect = lower value",1
same,normalized growth,"locus YIR030C, strain dcg1, stronger effect = lower value",1
same,normalized growth,"locus YJL092W, strain hpr5, stronger effect = lower value",1.01
same,normalized growth,"locus YJL095W, strain BCK1 (second series), stronger effect = lower value",1.02
same,normalized growth,"locus YJL095W, strain BCK1, stronger effect = lower value",1.06 and 1.02
same,normalized growth,"locus YJL115W, strain asf1, stronger effect = lower value",1.01
same,normalized growth,"locus YJL129C, strain trk1, stronger effect = lower value",0.98
same,normalized growth,"locus YJL134W, strain LCB3, stronger effect = lower value",1
same,normalized growth,"locus YJL154C, strain vps35, stronger effect = lower value",0.993
same,normalized growth,"locus YJL164C, strain tpk1, stronger effect = lower value",0.996
same,normalized growth,"locus YJL166W, strain qcr8, stronger effect = lower value",0.989
same,normalized growth,"locus YJL168C, strain set2, stronger effect = lower value",1.01
same,normalized growth,"locus YJL187C, strain SWE1 (second series), stronger effect = lower value",1.04
same,normalized growth,"locus YJL187C, strain SWE1, stronger effect = lower value",1
